Compound activity deposited in PubChem BioAssay by National Center for Advancing Translational Sciences (NCATS).
This is one part of a sample in which hits are shown more often than they occur.
CHX counter-1: counter-screen for Shiga toxin inhibitors: cycloheximide protein synthesis inhibition; cell reporter, cycloheximide protein synthesis inhibition counterscreen; max response, %; hit rate 12% among 300,000; AID 2314; in the data active = max response mostly above about 13%, no sharp cut-off; inactive = mostly below about 14%; also: read at 38.3 µM for the half of the compounds with a filed dose; 0% is about no effect
LmPK inh: inhibitors of Leishmania mexicana pyruvate kinase. purified LmPK, Kinase-Glo ATP luminescence, 1 h. Potency, µM (top dose mostly 57.5 µM), without a hit: at the highest dose activity change, negative = inhibition, hits mostly inhibitors. hit rate 0.37% among 290,000; also: potency is read from the fitted curve at half-maximal effect; % is scaled to controls: 0 for no effect and ±100 for the full control effect
Target sequence (Q27686 whole entry, looked up): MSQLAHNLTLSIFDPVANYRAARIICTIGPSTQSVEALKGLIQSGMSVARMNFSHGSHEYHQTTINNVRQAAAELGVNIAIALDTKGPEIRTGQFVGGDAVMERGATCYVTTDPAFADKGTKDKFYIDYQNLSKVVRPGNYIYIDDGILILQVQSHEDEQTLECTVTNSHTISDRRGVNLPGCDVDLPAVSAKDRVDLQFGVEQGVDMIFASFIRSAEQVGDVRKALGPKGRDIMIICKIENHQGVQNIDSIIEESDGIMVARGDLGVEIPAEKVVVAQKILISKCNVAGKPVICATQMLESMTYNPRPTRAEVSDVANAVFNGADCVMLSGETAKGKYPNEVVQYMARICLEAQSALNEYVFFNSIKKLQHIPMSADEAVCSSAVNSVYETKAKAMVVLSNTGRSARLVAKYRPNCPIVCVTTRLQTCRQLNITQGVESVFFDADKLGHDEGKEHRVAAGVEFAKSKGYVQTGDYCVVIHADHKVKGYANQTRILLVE
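In 50 mM imidazole pH 7.2 with 7 mM MgCl2, LmPK (0.1 nM) turned over PEP (0.5 mM) and ADP (0.1 mM) for 1 h at room temperature. Luciferase read-out of ATP.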
Giardia FBPA inh: Giardia lamblia aldolase inhibition; A8B2U2; purified Giardia FBPA; Potency, µM (series often up to 59.6 µM), for the others: at the highest dose activity, negative = inhibition, most hits filed as inhibitors; hit rate 0.71% among 290,000; also: potency is read from the fitted curve at half-maximal effect; % is scaled to controls: 0 for no effect and ±100 for the full control effect; nearly all actives have a fitted effect of over 55% in size
Target sequence (A8B2U2 whole entry, looked up): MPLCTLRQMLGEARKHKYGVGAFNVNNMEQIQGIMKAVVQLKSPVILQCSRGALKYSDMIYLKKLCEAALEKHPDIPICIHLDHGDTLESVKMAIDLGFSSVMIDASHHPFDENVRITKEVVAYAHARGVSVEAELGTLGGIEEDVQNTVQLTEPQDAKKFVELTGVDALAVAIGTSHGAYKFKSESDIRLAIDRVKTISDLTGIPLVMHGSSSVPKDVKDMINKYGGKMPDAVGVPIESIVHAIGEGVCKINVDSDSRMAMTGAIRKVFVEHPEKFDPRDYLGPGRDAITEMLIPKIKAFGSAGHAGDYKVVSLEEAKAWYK
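40 nM FBPA preincubated 10 min at RT with compound (up to 57.5 uM final), then substrate plus GAPDH/TPI/NAD/arsenate coupling and diaphorase/resazurin added. Fluorescence read after 20 min at RT, 525/598 nm.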
Tb PYK inh: inhibitors of Trypanosoma brucei pyruvate kinase; Q57TT1; TbPYK enzyme, Kinase-Glo Plus ATP luminescence, 45 min; Potency, µM (highest dose often 76.8 µM), without a hit: at the highest dose activity, negative = inhibition, usual class: inhibitors; hit rate 0.12% among 410,000; AID 624173; also: potency is read from the fitted curve at half-maximal effect; % is scaled to controls: 0 for no effect and ±100 for the full control effect; nearly all actives have a fitted effect of over 50% in size
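Readout: single end-point luminescence (Kinase-Glo Plus, 10 min). Reaction conditions were TbPYK/substrate plus 130 uM ADP, 45 min at RT, pH 7.2 TEA buffer. No-enzyme wells served as controls, and data were normalized before concentration-response fitting.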
Shiga toxin inh: blocks Shiga toxin action in Vero cells | inhibition, % at 38.7 µM | Vero cells, Shiga toxin protein synthesis inhibition reporter | hit rate 9.2% among 290,000 | AID 2315; in the data active = inhibition mostly above about 28%, no sharp cut-off; inactive = mostly below about 43%; also: 0% is about no effect
Sm TGR inh: S. mansoni TGR enzyme inhibition | Q962Y6 | purified TGR, DTNB reduction, TNB absorbance 405 nm | Potency, µM (titrated, usually from 114 µM), for inactives: at the highest dose activity change, negative = inhibition, most hits filed as inhibitors | hit rate 3% among 360,000; also: potency is read from the fitted curve at half-maximal effect; % is scaled to controls: 0 for no effect and ±100 for the full control effect; nearly all actives have a fitted effect of over 60% in size
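First, TGR (20 nM dispensed) and NADPH were mixed with compound. Second, a 15 min room-temperature incubation followed. Third, further NADPH and then DTNB were added to start the reaction. Finally, TNB absorbance was monitored kinetically.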
CHX counter-2: counter-screen for Shiga toxin inhibitors: cycloheximide protein synthesis block | Potency, µM (titrated, usually from 38.3 µM), for the others: at the top dose activity (activation), actives largely listed as activators | shares compounds with Shiga toxin inh | Cycloheximide counterscreen, protein synthesis reporter, Shiga toxin assay | hit rate 3% among 510; calls by dose curve; also: potency is read from the fitted curve at half-maximal effect; 0% is about no effect
* = called active by the depositor; ? = inconclusive; · = not tested or not shown; + = active, no number; [ ] = dose if it differs, or a comment. Unless noted, calls follow the shape of the dose curve; as a rule, active = well fitted curve in the direction sought with a large enough effect; inconclusive = small, poorly fitted or top-dose-only effect, or another doubt; inactive = no such curve, though single readings can be large; an effect the other way counts as inactive or inconclusive.

SMILES	CHX counter-1	LmPK inh	Giardia FBPA inh	Tb PYK inh	Shiga toxin inh	Sm TGR inh	CHX counter-2
O=C(NCc1ccco1)c1noc2c1CCCC2	10.4	-1.4%	3.5%	-0.3%	41.9*	0.0%	?
CCOc1ccccc1CNC(=O)c1ccc(NC(=O)N2CC(C)Sc3ccccc32)cc1 (stereo not drawn)	·	·	·	1.1%	·	-1.1%	·
COc1ccccc1CNC(=O)c1csc2c1CCCC2	6.3	3.5%	-14.4%	-7.4%	38.8*	-9.4%	3.3%
Cc1ccc2c(CN3CCCCC3C)cc(=O)oc2c1C (stereo not drawn)	5.4	0.0%	-11.7%	9.2%	40.1*	-8.0%	-1.3%
Cc1ccc(/C=C/C(=O)Nc2ccc3nc(N4CCC(C)CC4)cc(C)c3c2)cc1	·	·	·	-11.0%	·	-3.0%	·
COc1cccc(-n2c(CN3CCN(Cc4ccccc4)CC3)nc3ccc([N+](=O)[O-])cc3c2=O)c1	-2.3	-0.6%	-16.5%	·	-11.2	-21.9%	·
Cc1cc(N2CCOCC2)nc2ccc(NC(=S)NC(C)C)cc12	1.1	1.7%	-11.0%	1.7%	-4.4	-28.1%	·
O=C(O)Cn1nnc(-c2ccc(OCc3ccccc3Cl)cc2)n1	-1.1	-0.3%	15.8%	9.7%	39.9*	-1.6%	2.7%
CCn1ccc(C(=O)NC2=NCCS2)n1	16.6	-0.1%	-13.3%	2.4%	31.0*	5.6%	6.1%
NC(=O)c1ccccc1-c1nc(-n2ccnc2)c2ccccc2n1	·	·	-5.3%	·	·	·	·
CSc1nc(C)c2cc(C)oc2n1	-3.1	-8.2%	10.0%	-1.5%	70.8*	1.6%	-2.3%
S=C(NCc1cccs1)Nc1cccc2ccccc12	1.5	0.1%	-2.9%	1.9%	20.7	-11.5%	·
Nc1nc(-c2nn(Cc3ccccc3F)c3ncccc23)ncc1C1CC1	2.4	·	11.6%	·	28.0*	·	3.2%
O=C(O)Cc1ccc2oc(-c3ccccn3)nc2c1	13.2	-5.7%	-6.7%	-0.8%	37.9*	1.0%	?
O=C(Oc1ccc(C(=S)N2CCCCC2)cc1)c1ccccc1F	-3.1	-2.0%	0.0%	4.3%	-19.7	38.4%	·
Cc1nnc(NC(=O)CSc2ccc(-c3ccc(Cl)cc3)nn2)s1	11.8	4.8%	3.3%	3.7%	29.9*	6.0%	0.2%
CCc1nc2cc(NC(=O)C3(C)CCCN(C(C)=O)C3)ccc2o1 (stereo not drawn)	·	·	·	0.6%	·	·	·
Cn1c(SCC(=O)N/N=C/C=C/c2ccccc2[N+](=O)[O-])nc2ccccc21	-1.8	0.4%	0.1%	1.4%	-10.3	-10.8%	·
COc1ccccc1CN(C)S(=O)(=O)c1cccs1	5.6	-1.1%	-1.2%	-0.6%	68.6*	9.3%	3.2%
CCOc1ccc(CN2CCN(Cc3cc4ccccc4o3)CC2CCO)cc1 (stereo not drawn)	8.1	1.2%	7.0%	-6.1%	·	-6.5%	-1.1%
O=C(O)C(=Cc1ccnc2ccccc12)C(=O)O	·	·	·	-10.7%	·	·	·
N=c1oc2ccc(Cl)cc2cc1C(=O)NC1CCCCCC1	1.1	2.5%	-4.0%	-7.8%	-8.1	-5.7%	·
CCOc1ncccc1C(=O)Nc1c(C)n(C)n(-c2ccccc2)c1=O	9.0	-13.2%	2.5%	1.3%	32.0*	-7.2%	4.2%
COc1cccc(OC(=O)c2ccccc2)c1OC(=O)c1ccccc1	·	·	·	-7.5%	·	·	·
COc1ccc(NC(=O)Cn2ccn(-c3ccccc3)c(=O)c2=O)cc1	·	·	·	-3.4%	·	-2.8%	·
SMILES	CHX counter-1	LmPK inh	Giardia FBPA inh	Tb PYK inh	Shiga toxin inh	Sm TGR inh	CHX counter-2
Cc1ccc(N2CCN(C(=O)c3ccccc3NC(=O)c3ccccc3C(=O)O)CC2)cc1	3.0	-0.6%	-3.9%	9.8%	39.4*	-22.8%	-1.5%
Cc1ccc(S(=O)(=O)Nc2c(C)nc3nc(C)[nH]n3c2=O)c(C)c1	-4.7	0.3%	-29.5%	1.8%	20.0	2.3%	·
COc1ccc(/C=C/c2nnc(NC(=O)CSc3ccc(Cl)cc3)s2)cc1	8.3	0.3%	3.6%	-9.1%	37.3*	-4.8%	?
Cc1ccc(N2CC(c3nnc(Cc4ccc(F)cc4Cl)o3)CC2=O)cc1 (stereo not drawn)	·	·	·	?	·	-4.9%	·
O=C(Nc1ccc(NC(=O)c2ccc3c(c2)OCCO3)cc1)c1ccccc1	8.2	-6.6%	7.2%	4.3%	22.5	-0.5%	·
CCOC(=O)N1CCN(C(=O)Nc2ccc3nc(C)c(C)nc3c2)CC1	5.6	-0.8%	-15.8%	4.3%	136.4*	8.8%	-2.4%
Cc1ccc(/C(O)=C2\C(=O)C(=O)N(c3cc(C)on3)C2c2cccc(Br)c2)cc1 (stereo not drawn)	2.4	4.5%	-0.4%	-7.1%	39.1*	-5.0%	-3.4%
Cc1ccc(OCC(=O)NC(=S)Nc2cccc(C)n2)cc1	2.7	0.3%	-4.9%	3.7%	15.1	-5.7%	·
O=C(CSCc1ccco1)NC1CCCC1	2.5	1.0%	1.7%	-6.4%	29.4*	?	2.2%
COc1ccc(-c2nc(NC(=O)CSc3nnc4ccccn34)ns2)cc1	2.2	-0.7%	-5.2%	-4.5%	44.2*	-37.2%	?
O=c1n(Cc2ccc(F)cc2)nc2n1-c1ccccc1SC2	14.0	-3.3%	2.7%	0.3%	31.2*	-0.8%	5.8%
O=C(Cn1c(NCCO)nc2ccccc21)c1ccccc1	3.5	1.6%	-9.4%	-12.9%	+	-0.6%	-0.1%
Cc1ccc(Oc2nn[nH]n2)cc1	-1.8	-0.5%	-6.8%	0.0%	46.9*	8.9%	1.6%
N#Cc1ccccc1OCC(=O)Nc1ccc2c(c1)OCCO2	·	·	·	-4.3%	·	3.3%	·
C/C1=C\[C@@H](O)C(C(C)C)C(OC(=O)c2ccc(O)cc2)C/C(C)=C/CC1 (stereo partly drawn)	4.2	·	-7.0%	·	24.5*	·	?
O=c1[nH]c2ccc(S(=O)(=O)N3CCN(S(=O)(=O)c4ccc5c(c4)OCCO5)CC3)cc2[nH]c1=O	-7.3	·	·	·	-4.2	·	·
CCC(c1nnc(SCC(=O)NC2CCCCC2)n1Cc1ccccc1)N(C)C (stereo not drawn)	·	·	·	-1.9%	·	-7.2%	·
Cc1nn(-c2ccc(C(=O)O)cc2)c2c1C(=O)CC(C)(C)C2	-1.7	-3.0%	5.9%	1.6%	80.9*	0.0%	-4.8%
Nc1nc(-c2ccc3c(c2)CCC(=O)N3)cs1	7.1	-16.8%	-11.1%	-3.6%	42.0*	-9.4%	?
Cc1cc(C)nc(SCc2nc3ccccc3n2C)n1	12.7	-0.9%	-14.3%	3.1%	41.0*	6.0%	8.4%
CN(CCc1ccccc1)Cc1nc(-c2cnccn2)no1	1.9	3.0%	5.7%	0.3%	-6.7	·	·
CN(C)S(=O)(=O)c1ccc(C(=O)Nc2ccc(CN3CCCC3)cc2)cc1	6.5	-0.5%	?	-8.5%	51.1*	-8.0%	0.9%
